# CYP2C19 activ = increases human CYP2C19 enzyme activity | AID 1025 | P33261 | recombinant CYP2C19, luciferin-H EGE luminescence; stronger effect = higher value; 0 = fully inhibited enzyme, 1 = untreated enzyme | 96,000 tested, under 10 active | activation factor at 5 µM;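 active = activation factor of at least 2 at 5 µM in the primary screen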;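 note: 0 = wells with 2.5 mM tranylcypromine and 1 = vehicle-only wells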
# CYP2C9 inhib = human CYP2C9 inhibition | CYP2C9 Supersomes, luciferin-H conversion, luminescence | inhibition, % at 5 µM | hit rate 20% among 96,000 | AID 777;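 active = blocking of liver enzyme CYP2C9 beyond about 50% at 5 µM, limit read from the data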
# Target sequence (P11712 whole entry, looked up): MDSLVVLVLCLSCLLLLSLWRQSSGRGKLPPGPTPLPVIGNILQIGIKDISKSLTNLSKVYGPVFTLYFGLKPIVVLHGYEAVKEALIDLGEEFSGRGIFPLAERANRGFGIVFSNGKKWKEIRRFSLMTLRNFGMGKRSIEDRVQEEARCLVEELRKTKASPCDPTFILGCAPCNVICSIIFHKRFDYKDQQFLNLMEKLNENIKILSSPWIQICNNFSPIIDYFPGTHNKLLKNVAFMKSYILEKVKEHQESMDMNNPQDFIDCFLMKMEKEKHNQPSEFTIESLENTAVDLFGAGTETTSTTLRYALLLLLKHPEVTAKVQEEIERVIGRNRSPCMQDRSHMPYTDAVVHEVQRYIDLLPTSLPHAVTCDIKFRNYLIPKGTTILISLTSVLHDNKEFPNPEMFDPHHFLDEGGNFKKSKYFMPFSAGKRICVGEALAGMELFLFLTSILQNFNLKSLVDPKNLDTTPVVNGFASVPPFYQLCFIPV
# hDAT+cocaine = human DAT dopamine uptake with cocaine, either direction | AID 449768 | Q01959 | LLC-PK1 hDAT cells, [14C]-dopamine uptake with cocaine IC80; actives deviate in either direction | hit rate 1.3% among 110,000 | B-score at 10 µM;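 active = Z score or B-score, a plate-position-corrected score, falls beyond the plate's 99.7% confidence bounds, in either direction; inactive = both scores lie inside the 99.7% bounds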;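 note: scored against the spread of the other compound wells on the same plate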
# CYP2C19 inh = blocks human cytochrome P450 2C19. CYP2C19 Supersomes, luciferin-H EGE luminescence, 30 min. inhibition, % at 5 µM. hit rate 21% among 96,000. AID 778;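 active = CYP2C19 inhibition above a set limit at 5 µM in the primary screen, cut at about 50% in these data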;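 note: plate controls were negative control wells for no effect and 2.5 mM tranylcypromine positive control for full effect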
# CYP2C9 act = increases human cytochrome P450 2C9 activity. recombinant CYP2C9, luciferin-H conversion, luminescence; stronger effect = higher value; factor 1 = untreated enzyme, 0 = blocked. hit rate 1.4% among 96,000. activation factor at 5 µM. AID 1024. P11712;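 active = activation factor of 2 or more for CYP2C9 at a 5 µM dose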;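 note: 0 = sulfaphenazole-blocked wells and 1 = vehicle-only wells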
# D1 mod = D1 dopamine receptor (human) allosteric modulation | P21728 | HEK293 D1, CRE-luciferase, dopamine EC30 potentiation; actives deviate in either direction | B-score at 10 µM | hit rate 5.9% among 58,000;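 active = luminescence count or its row- and column-corrected plate score outside the 99.7% band of the plate's sample wells, on either side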
# * hit, by the source's call; . = no result given. The list is not random: actives were taken first. Their share in the collection is about 28%.
SMILES,CYP2C19 activ,CYP2C9 inhib,hDAT+cocaine,CYP2C19 inh,CYP2C9 act,D1 mod
COc1ccc(/C=N/NC(=O)CC(=O)NCCc2ccccc2)cc1OC,0.7,8,0.09,33,0.9,.
C=CCn1c(NCc2ccc(N(C)C)cc2)nc2ccccc21,0,15,1.3,96*,0.9,-0.57
COc1ccc(C(c2nnnn2C2CCCC2)N2CCN(C3CCCC3)CC2)cc1OC (stereo not given),1,-4,-0.046,5,1,-0.12
CCCCNC(=O)c1ccccc1NS(=O)(=O)c1ccc2c(c1)OCCO2,0.7,-14,0.39,29,1.1,-0.042
CNc1nc(SCC(=O)OC)nc(N2CCOCC2)n1,1.1,-12,0.12,-10,1.1,.
O=C(CN(C(=O)CCC(=O)Nc1nccs1)c1ccc(F)cc1)NCc1ccco1,0.3,32,-2.8*,65*,0.7,0.3
COc1cc(C(=O)Nc2nccs2)ccc1OCc1c(C)noc1C,0.9,23,0.4,6,0.8,0.074
COc1ccc(C(CC(=O)N2CCN(c3ccccc3)CC2)c2c(OC)cc(OC)c3ccc(=O)oc23)cc1 (stereo not given),.,.,1.5,.,.,.
Cc1onc(-c2ccccc2Cl)c1C(=O)Oc1cc(N)n(S(=O)(=O)c2ccc(F)cc2)n1,1.1,12,0.29,-6,0.9,-0.14
C=CCNC(=O)c1c(-c2c(F)cccc2Cl)noc1C,1,2,-0.33,4,1,.
COCCn1nnnc1C(c1cc(OC)ccc1OC)N1CCc2ccccc2C1 (stereo not given),0.4,29,1.2,59*,0.7,0.6
O=C(Nc1cccc(C(F)(F)F)c1)NC1CCCCC1,0.9,-15,0.022,10,1.2,.
c1ccc(-c2cn3nc4c(nc3n2)CCCC4)cc1,0.2,29,0.9,81*,0.7,.
CC1CC(=O)N(CC(=O)NCc2ccco2)c2ccccc2S1 (stereo not given),0.5,2,0.78,52*,1,-0.033
COc1ccccc1CNC(=O)CCNS(=O)(=O)c1cccc2nsnc12,0.2,-129,-0.067,80*,2.3*,.
CCOC(=O)c1sc2nc(SCC#N)n(CCCN3CCCC3=O)c(=O)c2c1C,0.4,79*,0.97,55*,0.2,1.5
COc1cc(CNc2ccc(C)c(C)c2)cc(OC)c1OC,0.1,58*,-0.7,91*,0.4,-0.017
CCOC(=O)N1CCC(n2c(=S)[nH]c3ccccc3c2=O)CC1,0.9,81*,-0.52,14,0.2,.
c1cnc2ccc(C(c3nnnn3C3CCCC3)N3CCN4CCCC4C3)cc2c1 (stereo not given),1,6,0.5,3,0.9,.
CC(C)Cc1cc(C(=O)Nc2cc(Cl)ccc2Cl)no1,1.3,-162,.,-28,2.6*,-1.1
O=S(=O)(NCCc1ccncc1)c1ccc(Br)cc1,0,98*,-0.28,100*,0,.
Cc1n[nH]c(C)c1C(=O)CC1(O)C(=O)N(Cc2ccccc2)c2ccc(Br)cc21 (stereo not given),0,61*,0.041,99*,0.4,.
CC1CC(N(C(=O)c2ccccc2Cl)c2ccccc2)c2ccccc2N1 (stereo not given),0.9,10,.,7,0.9,.
CN(C)c1nc2c(c(=O)[nH]c(=O)n2C)n1Cc1ccccc1Br,0.6,20,-0.046,44,0.8,-0.61
Cc1ccc(S(=O)(=O)N2CCCC2C(=O)N(C)Cc2cccs2)cc1 (stereo not given),0.7,-28,-1.8,32,1.3,0.077
SMILES,CYP2C19 activ,CYP2C9 inhib,hDAT+cocaine,CYP2C19 inh,CYP2C9 act,D1 mod
O=C1c2ccccc2C(=O)N1CCN1CCCCC1,1,-7,.,0,1.1,0.32
CCCc1cc2c(cc1NS(=O)(=O)c1ccc(CCNC(C)=O)cc1)OCO2,0.2,40,0.75,78*,0.6,-0.066
c1ccc(-c2nnc(-c3ccncc3)o2)cc1,0.2,-7,0.011,76*,1.1,.
O=C(/C=C/c1ccc2c(c1)OCO2)c1ccc(F)cc1,.,.,-1,.,.,.
Fc1ccc2[nH]c3c(N4CCN(C5CCCCC5)CC4)ncnc3c2c1,0.3,76*,.,67*,0.2,.
CCOC(=O)c1oc2ccc(S(=O)(=O)Nc3ccc4c(c3)n(C)c(=O)n4C)cc2c1C,0.2,94*,0.19,79*,0.1,2.4
COc1cc(C(=O)N2CCN(C(=O)Cc3ccccc3)CC2)cc(OC)c1OC,1.2,-15,0.14,-18,1.1,0.62

# Compound activity from PubChem BioAssay.
